# S1P4 agonist – S1P4 receptor agonists, primary screen, cell-based. S1P4-expressing cell line, agonist reporter assay. activation, % at 4.98 µM. 220,000 tested, 0.35% active. AID 1509, 2009; in the data active = activation above about 11%
# ROMK primary – ROMK potassium channel modulators, primary screen, cell-based, thallium flux, MLSMR library; B-score at 10 µM; 130,000 tested, 2% active; Tet-inducible ROMK, thallium flux fluorescence; actives lie on both sides; AID 1918, 2009;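 active = signal ratio slope over the read window, or its plate-corrected B-score, at least 3 SD from the plate mean, either direction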;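 note: B-score of the F/F0 ratio slope over 7 to 12 s after thallium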
# KCC2 mod – KCC2 cotransporter modulators, thallium flux, primary screen, cell-based, HEK293 KCC2, FluoZin-2 fluorescence, MLSMR. Solute carrier family 12 member 5 (Homo sapiens), Q9H2X9. KCC2 cells, thallium flux FluoZin-2 fluorescence. B-score of Tl+ flux slope (higher = more flux/activation; lower = inhibition) at 10 µM. 190,000 tested, 2.2% active. AID 1456, 2008;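 active = thallium flux slope and its plate-corrected score both differing from the plate sample mean at a set confidence after two filtering rounds, in either direction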;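 note: slope of fluorescence scaled to starting intensity during 10 to 20 s after thallium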
# S1P4 antagonist – S1P4 receptor antagonists, primary screen, cell-based. Sphingosine 1-phosphate receptor 4 (Homo sapiens), O95977. AID 1510, 2009. 220,000 tested, 0.26% active. S1P4-expressing cells, antagonist mode, reporter read-out. inhibition, % at 4.98 µM; in the data active = inhibition above about 29%
# RAM inhibit – inhibitors of the yeast RAM network, primary screen, dse1pr::URA3 reporter, 5-FOA selection | S. cerevisiae dse1pr::URA3 reporter, 5-FOA growth OD615, 2 d; analog-sensitive cbk1-as2 kinase mutant strain | 190,000 tested, 1.8% active | inhibition, % at 50 µM;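 active = inhibition above a set limit, 3 SD over mean compound inhibition, cut at about 8.4% in these data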;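 note: inhibition rescues growth on 5-FOA so higher OD means more RAM inhibition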
# S1P3 antag – S1P3 receptor antagonists, primary screen, cell-based; inhibition, % at 4.98 µM; 170,000 tested, 0.27% active; CHO S1P3 NFAT-BLA reporter, FRET fluorescence, antagonist mode; Sphingosine 1-phosphate receptor 3 (Homo sapiens), Q99500;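 active = inhibition above the plate cutoff, the mean inhibition of test wells on that plate plus 3 SD, cut at about 28% in these data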;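 note: cells challenged with S1P at its EC80 of 0.8 µM; blue over green emission ratio from cleaved BLA substrate after 4 h stimulation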
# Target sequence (Q99500 whole entry, looked up): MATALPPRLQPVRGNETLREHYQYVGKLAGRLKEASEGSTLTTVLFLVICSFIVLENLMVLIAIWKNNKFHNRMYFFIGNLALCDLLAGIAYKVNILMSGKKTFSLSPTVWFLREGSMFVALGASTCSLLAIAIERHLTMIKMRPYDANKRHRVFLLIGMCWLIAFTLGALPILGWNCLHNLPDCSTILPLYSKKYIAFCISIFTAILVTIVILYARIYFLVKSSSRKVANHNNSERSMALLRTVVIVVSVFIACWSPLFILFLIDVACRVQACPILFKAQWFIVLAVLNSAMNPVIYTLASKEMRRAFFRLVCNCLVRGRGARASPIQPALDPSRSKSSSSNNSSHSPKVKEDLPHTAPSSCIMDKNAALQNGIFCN
# A number is an active result; n = inactive; x = not tested or not shown. Most compounds without a hit are left out; they make up all but 5.1% or so of the library.
SMILES,S1P4 agonist,ROMK primary,KCC2 mod,S1P4 antagonist,RAM inhibit,S1P3 antag
COc1cccc2c1OCC/C2=N\NC(=O)C(C)Oc1ccc([N+](=O)[O-])cc1 (centres undefined),n,n,x,n,n,n
COc1ccc2nc(N=Nc3ccc(O)c4ccccc34)sc2c1,n,x,18,n,n,n
CC(C)CCNCC1OCc2ccccc2CO1,n,x,n,n,n,n
O=c1c2ccccc2c(/C=N/c2n[nH]c(CCCO)n2)c(O)n1-c1ccccc1Cl,n,n,n,n,8.5,n
CCOC(=O)c1c(C)n(C)c2ccc(O)c(CN(CC)CC)c12,n,n,x,n,n,x
O=C(Cn1cncn1)N/N=C/c1ccccc1O,n,n,n,n,x,n
S=C(Nc1ccc(Cl)cc1Cl)N1CCOCC1,n,n,n,n,n,n
CCCC(=O)Nc1nnc(-c2ccc(Cl)s2)o1,n,x,x,n,n,n
Cc1ccccc1C(=O)Nc1nc(=S)ss1,n,x,11,n,n,x
CCOC(=O)C1CCCN(c2c(NCCN(CC)c3ccccc3)c(=O)c2=O)C1 (centres undefined),n,x,n,n,n,x
O=C(CSc1nc2ccccc2s1)NCc1ccc2c(c1)OCO2,n,x,n,n,n,n
CC(=O)Nc1ccc(C(=O)OCc2ccccc2Br)cc1,n,n,n,n,8.8,n
COc1ccccc1N(C(=O)CNS(=O)(=O)c1ccccc1)C(C(=O)NCc1ccco1)C(C)C (centres undefined),n,x,n,n,n,n
CCOC(=O)C1(Cc2ccc(Cl)cc2)CCN(Cc2cn(CC)nc2C)CC1,n,x,n,n,x,n
O=C(Nc1nnc(-c2ccccc2)o1)c1cc(Cl)sc1Cl,n,2.35,59.5,n,n,n
O=C(Cc1ccccc1)Nc1ccc(N2CCCC2)cc1,n,n,n,n,n,x
Cc1ccccc1C(=O)NNC(=S)NC(=O)c1ccccc1,n,2.3,30,n,n,n
Cc1ccc(C(c2nnnn2C(C)(C)C)N(Cc2ccco2)Cc2cccs2)cc1 (centres undefined),n,x,n,n,n,90
COc1ccc(C(c2c(C)[nH]n(C(N)=S)c2=O)C(C#N)C#N)cc1 (centres undefined),n,n,n,n,n,x
CCCOC(=O)C1=C(C)OC23OC(N)=C(C#N)C12C(=O)c1ccccc13 (centres undefined),n,n,n,n,n,x
COc1cc(OC)cc(C(=O)NC(=S)NCc2ccco2)c1,n,x,x,n,9.5,x
O=C(c1cc(COc2ccc(F)cc2Cl)on1)N1CCc2ccccc2C1,n,n,n,n,10,n
O=C(Nc1nnc(-c2ccc3c(c2)CCCC3)o1)c1ccccc1Cl,n,x,50.4,n,n,n
CC(C)Oc1cccc(C(=O)NC(=S)N2CCN(c3ccc(C(F)(F)F)cc3[N+](=O)[O-])CC2)c1,n,n,18,n,n,x
Cc1cccc(C)c1OCc1nc2ccccc2c(=O)n1/N=C/c1ccc(OCC(=O)O)cc1,n,n,n,n,n,n
SMILES,S1P4 agonist,ROMK primary,KCC2 mod,S1P4 antagonist,RAM inhibit,S1P3 antag
Cc1cc(NCCN2CCOCC2)n2ncc(-c3ccc(Cl)cc3)c2n1,n,n,4.85,n,x,n
Cc1ccc(S(=O)(=O)NNC(=O)C2COc3ccccc3O2)cc1C (centres undefined),n,n,n,n,n,n
Cc1c(NC(=O)CSc2nc3c(cnn3-c3ccccc3)c(=O)[nH]2)c(=O)n(-c2ccccc2)n1C,n,n,n,n,11,n
CC(C)c1ccccc1NC(=S)NCCCn1ccnc1,n,x,n,n,n,n
CCN(C(C)=O)c1ccc(Oc2nc(OC)cc(OC)n2)cc1,n,n,n,n,n,n
N=c1c(C(=O)NCc2ccc(F)cc2)cc2c(=O)n3ccccc3nc2n1CCCN1CCOCC1,14,n,n,n,n,n
CCOC(=O)CSc1nc2c(sc3ccccc32)c(=O)n1CCCN1CCOCC1,n,n,n,n,n,n
CC1CC(C)CN(C(=O)c2ccccc2Nc2ccc(SC(F)F)cc2)C1 (centres undefined),n,x,x,n,9.0,x
CCCCCCN(C(=O)CCCCCN1C(=O)NC(c2ccc(Cl)cc2)C(C(=O)OCc2ccccc2)=C1C)C(C(=O)NCCCC)c1ccc(OCC(=O)OC)c(C(=O)OC)c1 (centres undefined),n,n,n,n,10,n
O=C(Nc1ccccc1Br)C(=O)N1CCCC1,n,x,n,n,n,n
Clc1cc(Cl)c(OCc2nc(-c3ccccn3)no2)cc1Cl,n,n,n,n,11,n
O=C(CC(Nc1cccc(Cl)c1Cl)C(=O)OCC(=O)c1cccs1)c1ccccc1 (centres undefined),n,x,n,n,9.0,n
COC(=O)C(OC(=O)c1ccc(OC)cc1)C(=O)OC,n,x,n,n,n,x
O=C(NCCCn1ccnc1)c1cc(-c2cccc(O)c2)on1,n,n,n,n,x,n
O=C(NCCc1ccccc1)c1ccc(-c2ccccc2Cl)o1,n,n,n,n,8.6,n
COc1ccc(Cn2c(=O)c3cccnc3n(Cc3ccc([N+](=O)[O-])cc3)c2=O)cc1,n,2.79,n,n,n,n
COc1ccc(CN(C(=O)COc2ccccc2)c2ccccc2C(=O)O)cc1,n,x,n,n,x,n
CCN(Cc1ccccc1)C(=O)c1nn(-c2ccc(OC)cc2)c(=O)c2c1c1ccccc1n2C,n,n,n,n,n,n
COc1ccc(N=C2S/C(=C\c3ccc(C)o3)C(=O)N2CC(C)C)cc1,n,n,n,n,11,x
COc1ccc2c(CC(=O)Nc3ccccc3OC)coc2c1,n,n,n,n,n,n
COc1ccc(C(C(=O)Nc2ccc(C(C)C)cc2)N(C)C(=O)c2ccc(=O)[nH]c2)cc1 (centres undefined),n,n,n,n,9.0,n
COc1cc(NC(=O)C(=O)NNC(=O)C2CCCCC2)c(OC)cc1Cl,n,n,51,n,n,n
CCOc1ccc(-n2c3nc4ccccc4nc3c3c(=O)n(Cc4ccco4)cnc32)cc1,n,n,2.78,n,x,x
O=C(CSc1nnc2scc(-c3ccccc3)n12)NCc1ccc2c(c1)OCO2,n,x,x,n,9.6,n
CCCc1noc2c1C(c1ccoc1)C(C#N)=C(N)N2 (centres undefined),n,-2.61,x,n,n,n
O=[N+]([O-])/C(C(Cl)=C(Cl)Cl)=C(\Sc1ccccc1)N1CCCCC1,n,n,n,n,n,n
Cc1cc(-c2n[nH]c(=S)n2/N=C/c2ccc(Br)s2)n[nH]1,n,x,10,n,n,n
Cc1c(Br)cccc1NC(=O)c1sccc1-n1cccc1,n,n,n,n,n,x
O=C(CC(SCc1ccco1)c1ccc(O)cc1)c1cccs1 (centres undefined),n,n,n,n,n,n

# Compound activity as filed in PubChem.
